# WRN helicase inh: qHTS for Inhibitors of WRN Helicase | WRN helicase unwinding, fluorescent forked duplex, kinetic | Potency, µM (series often up to 114 µM), for the others: at the top dose activity change, negative = inhibition, usual class: inhibitors | 360,000 tested, 0.46% active | AID 651768, 2012; note: potency is the fitted concentration of half-maximal effect; % is set by controls: 0 for no effect and ±100 for the full control effect; nearly all actives have a fitted effect of over 55% in size
#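 Primary qHTS, 1536-well format. 20 nM WRN + compound, 15 min RT; start with 100 nM forked fluorophore/quencher duplex, 2 mM ATP (final); kinetic read ex 525/em 598 nm.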
# FEN1 inh: qHTS Assay for the Inhibitors of Human Flap endonuclease 1 (FEN1); P39748; Recombinant FEN1 flap cleavage, fluorescence, 15 min; Potency, µM (top dose mostly 114 µM), without a hit: at the top dose activity change, negative = inhibition, usual class: inhibitors; 390,000 tested, 0.35% active; note: potency is the fitted concentration of half-maximal effect; % is set by controls: 0 for no effect and ±100 for the full control effect; nearly all actives have a fitted effect of over 65% in size
#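 Read-out was taken twice, immediately and after 15 min, following addition of 50 nM substrate to 10 nM FEN1 that had sat with test compound for 15 min at room temperature. Curves came from a four-parameter Hill model.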
# TCR activator: Activators of T cell receptors: qHTS campaign. primary human leukocytes, anti-CD3, IL-2 HTRF, 48 h. Potency, µM (titrated, usually from 9.22 µM), for the others: top-dose activation of IL-2 secretion, most hits filed as activators. 330,000 tested, under 10 active. AID 504894, 2011; note: % of control where 0% means no effect
#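 Primary human leukocytes incubated 48 hr with anti-CD3 beads plus compound, without co-stimulation. Secreted IL-2 measured by HTRF (europium cryptate/d2 anti-IL-2 pair, 320 nm excitation, 665 nm emission).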
# PI5P4K alpha inh: qHTS for Inhibitors of phosphatidylinositol 5-phosphate 4-kinase (PI5P4K); Phosphatidylinositol 5-phosphate 4-kinase type-2 alpha (Homo sapiens), P48426; PI5P4Kalpha enzyme, ADP-Glo luminescence, 60 min; hits give low values; max response, %; 330,000 tested, 1.2% active; active = max response of -50% or lower; inconclusive = between -30% and -50%; inactive = -30% or higher; note: value at the top dose of about 77 µM; % is set by controls: 0 for no effect and ±100 for the full control effect
#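 Luminescence from ADP-Glo served as readout of PI5P4Kalpha activity in a qHTS format. Reaction: enzyme, substrate, compound, ATP at 5 microM final, 60 min at RT.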
# VDR inh: Inhibitors of the vitamin D receptor (VDR): qHTS; VDR-SRC2-3 peptide fluorescence polarization, 2 h; Vitamin D3 receptor (Homo sapiens), P11473; 400,000 tested, 0.93% active; Potency, µM, without a hit: max response, negative = inhibition, actives largely listed as inhibitors; note: potency is the fitted concentration of half-maximal effect; % is set by controls: 0 for no effect and ±100 for the full control effect
# Target sequence (P11473 whole entry, looked up): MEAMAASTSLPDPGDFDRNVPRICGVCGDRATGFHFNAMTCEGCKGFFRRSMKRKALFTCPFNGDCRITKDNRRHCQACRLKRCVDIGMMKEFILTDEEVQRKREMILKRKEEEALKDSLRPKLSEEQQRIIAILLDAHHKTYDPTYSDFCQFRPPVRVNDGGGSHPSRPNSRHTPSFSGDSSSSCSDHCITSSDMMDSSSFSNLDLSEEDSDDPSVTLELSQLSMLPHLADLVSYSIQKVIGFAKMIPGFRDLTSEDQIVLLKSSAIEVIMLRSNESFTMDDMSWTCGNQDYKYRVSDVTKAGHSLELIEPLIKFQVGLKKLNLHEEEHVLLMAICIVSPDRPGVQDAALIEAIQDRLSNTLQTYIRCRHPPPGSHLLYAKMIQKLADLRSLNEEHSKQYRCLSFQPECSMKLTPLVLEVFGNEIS
#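 After 23 nl compound addition and a short centrifugation, plates sat for 2 hours at ambient temperature; polarization of fluorescence then indicated loss of VDR binding to peptide SRC2-3.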
# PLK1 PBD block: qHTS for Inhibitors of PLK1-PDB (polo-like kinase 1 - polo-box domain): Primary Screen; AID 720504, 2013; Plk1 PBD binding of FITC phosphopeptide, fluorescence polarization; Potency, µM, inactives show max response, negative = inhibition, hits mostly inhibitors; 360,000 tested, 2.8% active; note: potency is the fitted concentration of half-maximal effect; series mostly up to about 57 µM; % is set by controls: 0 for no effect and ±100 for the full control effect; nearly all actives have a fitted effect of over 65% in size
# * hit, by the source's call; ? = inconclusive; · = no result shown; [ ] = another dose, or the depositor's remark. Compounds with a hit are over-represented: about 3.7% of the library has one in this group of screens. Unless noted, calls come from the whole dose curve; as a rule, active = well fitted curve in the direction sought with a large enough effect; inconclusive = small, poorly fitted or top-dose-only effect, or another doubt; inactive = no such curve, though single readings can be large; an effect the other way counts as inactive or inconclusive.
SMILES,WRN helicase inh,FEN1 inh,TCR activator,PI5P4K alpha inh,VDR inh,PLK1 PBD block
CCOc1ccccc1NS(=O)(=O)c1ccc2c(c1)CC(C)N2C(=O)C1CCC1 (centres undefined),·,-16%,·,·,-2%,·
COc1ccccc1CNC(=O)Cn1cc2c(n1)-c1c(oc(C(=O)N3CCOCC3)c1C)CC2,·,-5%,·,·,7%,·
CC(NC(=O)c1ccc(S(=O)(=O)C(F)F)cc1)c1ccccc1 (centres undefined),6%,1%,0%,-12,-21%,24µM*
COc1ccc(C2=NC(c3ccc(Cl)cc3)C(c3ccc(Cl)cc3)N2C(=O)N2CCNC(=O)C2)c(OC(C)C)c1 (centres undefined),·,·,·,·,50µM*,·
C/C(CC1CC(COCC(C)C)OC1=O)=N\Nc1nc(-c2ccccc2)cs1 (centres undefined),-6%,-21%,·,·,?,21µM*
CCOc1ccc(NC(=O)CN2CCN(CC(=O)Nc3ccccc3OCC)CC2)cc1,·,2%,·,·,12%,·
CC1(C)Cc2ccccc2C(Nn2cnnc2)=N1,-8%,-12%,-3%,·,-11%,-2%
Cc1csc[n+]1CC(=O)c1ccc(I)cc1,·,9%,·,·,·,·
Cc1ccc2nc(Cl)c(C3CC(c4cccs4)=NN3C(=O)CCCC(=O)O)cc2c1 (centres undefined),3%,0%,-9%[46.1 µM],-3,4%,-14%
O=C(CCN1CCOCC1)c1ccc2c(c1)OCCO2,?,1%,-8%[46.1 µM],2,56µM*,?
COc1ccccc1CNCC(=O)Nc1ccc(N(C)C)cc1,-4%,-6%,-37%,2,-28%,27µM*
CN(Cc1ccccc1)c1ccc(/C=C/c2nc3ccccc3s2)cc1,·,35µM*,·,·,·,·
COc1ccc(NS(=O)(=O)c2cccc(C(=O)NN=Cc3cc(Br)c(O)c(Br)c3)c2)cc1,?,?,-1%,-50*,1%,?
CCOC(=O)c1ccc(NC(=O)c2c(NCc3cc(OC)c(OC)cc3OC)sc3c2CCCC3)cc1,·,-11%,·,·,-7%,·
Cc1sc(NC(=O)CCS(=O)(=O)c2ccccc2)c(C#N)c1C,-16%,0%,4%,?,89µM*,13µM*
CN(CC(=O)Nc1ccc(N2CCOCC2)cc1)Cc1c(O)ccc2ccccc12,?,-18%,-4%,-27,28µM*,4.7µM*
CCSC(=O)N=Nc1ccc(O)cc1,-24%,2%,-4%,?,?,27µM*
COc1ccc(C=CC(=O)c2ccc(OC)c(OC)c2)cc1O,-8%,·,·,-17,·,-5%
Cc1cccc(N2CCN(C(=O)c3ccc(NC(=O)c4nsc5ccccc45)cc3)CC2)c1C,·,4%,·,·,4%,·
CCOC(=O)c1ccc(NC(=O)COc2ccc(S(=O)(=O)NC(C)CC)cc2)cc1 (centres undefined),-1%,-1%,-5%,0,6%,-4%
CC(C)(C)c1ccc(NC(=O)Nc2ccc(F)cc2)cc1,-30%,3%,3%,-18,0%,27µM*
CCN(CC)C(=S)SSC(=S)N(CC)CC,13%,?,-1%,-78*,·,0.84µM*
CC(Oc1ccc(Cl)cc1Cl)C(=O)NCCCn1ccnc1 (centres undefined),3%,3%,5%,-5,-12%,24µM*
O=C(CSc1nc(-c2ccccc2)nc2c1Cc1ccccc1O2)Nc1ccc(C(=O)O)cc1,?,?,3%,-63*,-15%,21µM*
CC[C@H]1C=C[C@@H](C(C(=O)OC)C(=O)OC)CN1C(C)=O,10%,4%,0%,?,79µM*,27µM*
COc1ccc(CCNC(=O)c2ccn[nH]2)cc1OC,-32%,7%,-15%,?,-25%,3µM*
O=C(CSc1ncc(-c2ccccc2)nn1)NCc1ccco1,-8%[11.6 µM],1%,0%,·,3%,-13%
Cc1c(NC(=O)C(C)OC(=O)/C=C/c2ccco2)c(=O)n(-c2ccccc2)n1C (centres undefined),-1%,9%,-14%,-13,?,27µM*
